Screening results as filed in PubChem BioAssay.
This is a sample that favours compounds with a hit; in the whole collection about 15% have one here.
SARS PLP yeast – qHTS of Yeast-based Assay for SARS-CoV PLP; 0.19% of 330,000 active; AID 485353, 2010; S. cerevisiae expressing SARS-CoV PLpro, growth rescue; Potency, µM (top dose mostly 32.9 µM), for the others: at the highest dose activity, positive = growth rescue, usual class: activators; calls by dose curve; note: potency is the fitted concentration of half-maximal effect; 0% is about no effect; nearly all actives have a fitted effect of over 55% in size
HCV inh – qHTS Assay for Inhibitors of Hepatitis C Virus (HCV); Huh7.5.1 HCVcc-Cre infection, luciferase reporter, 44 h; Potency, µM (titrated, usually from 41.8 µM), for inactives: top-dose activity change, negative = inhibition, most hits filed as inhibitors; 3.4% of 340,000 active; AID 651820, 2012; note: potency is the fitted concentration of half-maximal effect; % is set by controls: 0 for no effect and ±100 for the full control effect
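A cell-based infection assay in which seeded cells (1,000 per well) receive test compound after 4 h, are inoculated with HCVcc-Cre at approximately 0.5 moi, and are incubated 44 h before luminescence detection.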
Pf growth 96h – Primary qHTS for delayed death inhibitors of the malarial parasite plastid, 96 hour incubation; P. falciparum luciferase reporter growth, 96 h; Potency, µM (highest dose often 28.7 µM), without a hit: top-dose activity change, negative = inhibition, hits mostly inhibitors; 6.9% of 320,000 active; AID 504834, 2011; note: potency is the fitted concentration of half-maximal effect; % is set by controls: 0 for no effect and ±100 for the full control effect
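Cell-based qHTS: luciferase-tagged P. falciparum in erythrocytes (2% hematocrit, 0.05% parasitemia final) incubated with compounds for 96 hours, 37 C, 5% CO2; luciferase detection reagent then added and luminescence measured.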
Pf growth 48h – Primary qHTS for delayed death inhibitors of the malarial parasite plastid, 48 hour incubation. AID 504832, 2011. 5.9% of 310,000 active. Potency, µM (series often up to 28.7 µM), without a hit: at the top dose activity change, negative = inhibition, most hits filed as inhibitors. P. falciparum luciferase growth in erythrocytes, 48 h; note: potency is the fitted concentration of half-maximal effect; % is set by controls: 0 for no effect and ±100 for the full control effect
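Compounds are pin-transferred into medium, infected erythrocytes (2% hematocrit, 0.1% parasitemia final) are added, and plates sit one parasite generation at 37 C in 5% CO2. Detection reagent is then added and luminescence measured.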
HCMV inh – qHTS Assay for inhibitors of the human cytomegalovirus (HCMV) | HFF cells, HCMV-luciferase reporter, 72 h; stronger effect = lower value | activity change, negative = inhibition, % at 57.5 µM | 4.5% of 410,000 active | AID 1259415, 2018; in the data active = activity change below about -60%; inconclusive = no clear call, values can overlap the other calls; inactive = above about -39%; note: % is set by controls: 0 for no effect and ±100 for the full control effect
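Two compound doses tested in HFFs infected with HCMV-luciferase, MOI 1 PFU/cell, 72 h at 37C. Lysate luminescence read with OneGlo; data normalized against buffer-only and 10uM Salinomycin inhibitor controls.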
Sm TGR inh – qHTS Assay for the Inhibitors of Schistosoma Mansoni Peroxiredoxins; AID 485364, 2010; 3% of 360,000 active; Schistosoma mansoni thioredoxin glutathione reductase (TGR), Q962Y6; purified TGR, DTNB reduction, TNB absorbance 405 nm; Potency, µM (highest dose often 114 µM), inactives show at the highest dose activity change, negative = inhibition, most hits filed as inhibitors; note: potency is the fitted concentration of half-maximal effect; % is set by controls: 0 for no effect and ±100 for the full control effect; nearly all actives have a fitted effect of over 60% in size
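First, TGR (20 nM dispensed) and NADPH were mixed with compound. Second, a 15 min room-temperature incubation followed. Third, further NADPH and then DTNB were added to start the reaction. Finally, TNB absorbance was monitored kinetically.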
* marks the source's active call; other numbers are inactive results; i = inactive; ? = inconclusive; · = no result given; ! = a repeat was not active; [ ] = remark or other dose. Unless noted, calls come from the whole dose curve; as a rule, active = well fitted curve in the direction sought with a large enough effect; inconclusive = small, poorly fitted or top-dose-only effect, or another doubt; inactive = no such curve, though single readings can be large; an effect the other way counts as inactive or inconclusive.

SMILES | SARS PLP yeast | HCV inh | Pf growth 96h | Pf growth 48h | HCMV inh | Sm TGR inh
CCCC(=O)N1CCN(c2ccc(NC(=S)NC(=O)c3cccc(C)c3)cc2)CC1 | 0.0% | 7.08µM* | 35.9% | ? | ? | ?
CC[C@]12c3[nH]c4cc(-c5ccco5)ccc4c3CCN1C(=O)[C@@H](CC(=O)NC/C=C(\C)CCC=C(C)C)C[C@@H]2C(=O)N1CCN(C(=O)C2CC2)CC1 | 1.8% | 15.8µM* | · | · | -16.3 | ·
CCC(C)NC(=S)Nc1ccc(C(=O)OC)cc1 (stereo not given) | -0.3% | ? | ? | 34.4% | -85.5* | 8.8%
COc1cccc(-c2nnc(SCC3CNC(=O)O3)n2-c2ccc(Cl)cc2)c1 (stereo not given) | 5.4% | -3.4% | ? | -6.5% | -100.6* | -5.1%
Cc1nc(N2CCCC2)c2c(C(=O)N3CCN(c4cc(Cl)ccc4C)CC3)c(C)oc2n1 | · | · | · | · | 14.8 | -1.1%
CC(C)C[C@@H](COc1ccccc1)N1CCN(Cc2ccccc2)CCC1=O | -1.6% | -15.2% | ? | ? | -102.5* | -24.2%
CCOC(=O)C1=C(N)Oc2cc(C)n(CCc3ccc(OC)c(OC)c3)c(=O)c2C1c1cccnc1 (stereo not given) | 2.8% | -10.4% | 10.4µM* | 2.33µM* | 1.4 | -9.2%
Cc1nc(/N=C(\N)NC(=O)c2ccccc2)nc2ccccc12 | -11.6% | ? | 1.6% | 16.8% | 40.7 | -18.1%
O=C(NNC(=S)NC1CCCCC1)c1cccs1 | ? | -16.3% | 6.3% | 62.7% | 15.5 | -0.7%
COC(=O)c1c(NC(=O)c2c(C)noc2C)sc2c1CCCCCC2 | 3.2% | 12.8% | 0.0% | 7.2% | · | 3.2%
CCCN(CC(=O)Nc1ccccc1OC)Cc1c(O)ccc2ccccc12 | -34.5% | 3.4% | 28.3% | 9.9% | 10.6 | 2µM*
Cc1cccc(NC(=O)c2ccc(S(=O)(=O)N3CCC(C)CC3)cc2)n1 | -6.2% | ? | ? | ? | -76.6* | -21.7%
COC(=O)c1cn(NC(=O)c2cccnc2)c(=O)c2ccccc12 | -1.2% | 13.3% | ? | 10.2% | 16.5 | -5.6%
CCS(=O)(=O)N1CCCC(C(=O)NCCCN2CCCC2=O)C1 (stereo not given) | -1.9% | 8.2% | 10.4µM* | 7.4% | -28.2 | -0.8%
N#Cc1nc(-c2ccc(OCc3ccccc3Cl)cc2)oc1NCCCn1ccnc1 | 0.7% | 4.8% | 21.2% | 1.65µM* | · | 5.8%
O=C(/C=C/c1ccccc1)Nc1cccc(C(=O)O)c1 | -1.5% | -1.4% | ? | 0.262µM* | 48.7 | 9.0%
CC(=O)NC(CC(=O)N(C)C1CCCCC1)c1ccccc1 (stereo not given) | -1.1% | 17.9% | 5.6% | 8.9% | 25.4 | -1.7%
CCN1CCN(S(=O)(=O)c2ccc(Cl)c(C(=O)N(C)Cc3ccc(Cl)cc3Cl)c2)CC1 | -2.7% | ? | 3.6% | -6.4% | 0.3 | -2.6%
CCc1ccc2c(CN(C)Cc3ccc(OC(F)F)c(OC)c3)cc(=O)oc2c1 | -2.7% | ? | ? | ? | -15.3 | -13.2%
COc1ccc(N=C2S/C(=C\c3cccs3)C(=O)N2CC(C)C)cc1 | -4.3% | -13.8% | 3.7µM* | ? | -11.2 | 5.9%
CCCCn1c(N)c(N(CCOC)C(=O)CC(NC(=O)c2ccccc2Cl)c2ccccc2)c(=O)[nH]c1=O (stereo not given) | · | -3.5% | · | · | -32.5 | ·
CCC1(C)Cc2c(sc3nc(SC)nc(NCCN(C)C)c23)CO1 (stereo not given) | 0.5% | ? | 3.7µM* | ? | -108.0* | -2.0%
c1ccc(N(c2ccccc2)c2nc(N3CCOCC3)nc(N3CCOCC3)n2)cc1 | -1.7% | · | · | · | · | 0.9%[11.4 µM]
COc1cccc(-n2c(SC)nnc2-c2c[nH]c3ccccc23)c1 | -1.5% | -24.0% | 4.65µM* | · | -5.1 | 15.2%
O=C(C[n+]1cc(-c2ccccc2)n2c1CCC2)OCc1ccccc1 | -17.8% | 16.9% | ? | 3.3% | -6.4 | -0.3%
SMILES | SARS PLP yeast | HCV inh | Pf growth 96h | Pf growth 48h | HCMV inh | Sm TGR inh
O=S(=O)(c1ccc(-n2cnnn2)cc1)N1CCN(c2cccc(C(F)(F)F)c2)CC1 | · | · | · | · | 87.0 | -1.0%
O=C(c1cnn2c(C(F)(F)F)cc(-c3ccc(F)cc3)nc12)N1CCc2ccccc2C1 | 1.0% | ? | ? | 6.5% | -71.7* | 2.4%
Cc1[nH]c2ccccc2c1C(=O)CSc1nc2ccccc2c(=O)n1-c1ccccc1F | 1.2% | · | ? | -16.6% | -88.7* | ·
C=CCN1CCc2nc(N)sc2CC1 | 3.9% | -17.8%[8.37 µM] | 6.75µM*! | -13.4% | -12.0 | -11.2%
Cc1ccsc1/C=C/c1ccc2cccc(O)c2n1 | -16.2% | 12.6µM* | 74.3% | · | 105.5 | 0.0%
COc1ccc(-c2cc(C(=O)OCc3ccccn3)c3ccccc3n2)cc1 | -8.9% | ? | ? | ? | -7.4 | -17.5%
COc1ccc(NC(=O)c2nc(SCc3ccc(F)cc3)ncc2Cl)cc1 | · | · | · | · | -35.8 | 5.8%
COc1ccc(-n2nc(C(=O)NCC(=O)NCCCN3CCOCC3)c3ccccc3c2=O)cc1OC | 1.3% | 6.5% | -12.0% | 5.2% | 15.6 | -5.5%
Cc1ccc(C)c(NS(=O)(=O)c2cc3c(cc2C)n(C)c(=O)c(=O)n3C)c1 | · | · | · | · | -6.3 | 6.1%
CC(C)c1ccc(/C=C2\SC(=O)N(CC(=O)NC3C=CS(=O)(=O)C3)C2=O)cc1 (stereo not given) | 5.6% | -5.7% | ? | ? | -76.6* | -24.6%
CCc1ccc(C2=CSC3=NCCN23)cc1 | 0.6% | 5.6% | 0.8% | -5.1% | 22.3 | -1.8%
Cc1c(CCOC(=O)c2cc([N+](=O)[O-])cc([N+](=O)[O-])c2)sc[n+]1CC(=O)c1ccc(Br)cc1 | 4.7% | 10µM* | ? | ? | -32.7 | ?
CCC1(C)Cc2ccccc2-c2nc(NCCCO)n(-c3ccccc3)c(=O)c21 (stereo not given) | 5.1% | ? | 10.4µM* | · | -15.1 | -32.9%
O=C(/C=C/c1ccccc1)Nc1cc(NC(=O)/C=C/c2ccccc2)cc(C(=O)O)c1 | -0.4% | 5.3% | -4.4% | 61.3% | 20.0 | 39.8µM*
CC(=O)N1c2ccc(S(=O)(=O)N3CCCC(C(=O)NCc4ccccc4Cl)C3)cc2CC1C (stereo not given) | 0.2% | ? | ? | ? | 0.0 | 1.5%
COc1ccc(N(CC(=O)N2CCN(Cc3ccccc3)CC2)S(=O)(=O)c2ccccc2)cc1 | 0.6% | 17.6% | 5.86µM* | ? | ? | -2.0%
COc1ccc(N(CC(=O)O)S(=O)(=O)c2cccnc2)cc1 | 5.3% | -11.7% | 13.5% | 11.4% | -22.2 | 2.6%
C=CCOC(=O)N1CCN(c2cccc(C(F)(F)F)c2)CC1 | -14.6% | 10.2% | -10.3% | -1.6% | -4.0 | 7.2%
CSCCC(NC(=O)c1ccco1)c1nc2ccccc2[nH]1 (stereo not given) | 0.0% | 7.9% | -29.9% | -15.5% | 1.3 | 3.2%
